PAFAH1B3 inh: blocks human PAF acetylhydrolase 1B catalytic subunit 3; Q15102; recombinant PAFAH1B3, FP-rhodamine probe, fluorescence polarization; inhibition, % at 3.39 µM; hit rate 0.28% among 340,000; AID 492972;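 active = inhibition above the screen-wide average of all tested compounds plus 3 SD, cut at about 25% in these data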;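 also: 0% = enzyme with DMSO only and 100% = wells lacking PAFAH1B3 protein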
Target sequence (Q15102 whole entry, looked up): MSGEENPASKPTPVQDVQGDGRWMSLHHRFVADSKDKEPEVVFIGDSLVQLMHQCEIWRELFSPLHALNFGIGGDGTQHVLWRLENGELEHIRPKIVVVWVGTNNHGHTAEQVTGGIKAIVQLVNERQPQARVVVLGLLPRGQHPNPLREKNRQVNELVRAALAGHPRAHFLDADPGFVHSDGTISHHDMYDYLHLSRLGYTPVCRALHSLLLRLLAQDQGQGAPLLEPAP
PAFAH1B2 FP inh: PAFAH1B2 (human) inhibition; P68402; recombinant PAFAH1B2, FP-rhodamine activity probe, fluorescence polarization; inhibition, % at 3.39 µM; hit rate 1.2% among 340,000;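 active = inhibition above the mean of all tested compounds plus 3 SD, cut at about 24% in these data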;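 also: 0% = enzyme with DMSO and 100% = wells lacking PAFAH1B2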
Target sequence (P68402 whole entry, looked up): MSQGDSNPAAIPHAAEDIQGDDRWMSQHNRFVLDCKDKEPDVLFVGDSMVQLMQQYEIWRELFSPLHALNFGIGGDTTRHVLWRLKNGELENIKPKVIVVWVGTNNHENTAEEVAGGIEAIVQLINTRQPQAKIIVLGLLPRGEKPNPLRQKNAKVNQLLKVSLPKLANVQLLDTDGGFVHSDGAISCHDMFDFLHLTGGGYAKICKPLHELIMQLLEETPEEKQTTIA
PME-1 inh: blocks human protein phosphatase methylesterase 1; recombinant PME-1, FP-Rh probe fluorescence polarization; AID 2130; inhibition, % at 5.9 µM; hit rate 0.53% among 320,000;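 active = inhibition above the campaign mean of all compounds plus 3 SD, cut at about 26% in these data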;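 also: competitive labeling of PME-1 active site by serine hydrolase directed probe; 0% = PME-1 with DMSO and 100% = wells lacking PME-1 enzyme; inhibitors block probe labeling so polarization falls and inhibition rises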
PAFAH2 inh: PAFAH2 (human) inhibition. recombinant PAFAH2, FP-rhodamine activity probe, fluorescence polarization. inhibition, % at 3.39 µM. hit rate 0.99% among 340,000. Q99487;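 active = inhibition above the mean over all tested compounds plus 3 SD, cut at about 30% in these data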;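 also: inhibitors block probe labeling of enzyme so polarization drops; 0% = enzyme with DMSO and 100% = wells lacking PAFAH2 protein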
pPAFAH inh: inhibitors of human plasma PAF acetylhydrolase (pPAFAH) | Q13093 | recombinant pPAFAH, FP-rhodamine probe fluorescence polarization | inhibition, % at 3.39 µM | hit rate 1.5% among 330,000 | AID 463082;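 active = inhibition above the mean inhibition across the screen plus 3 SD, cut at about 25% in these data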;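 also: inhibitors block binding of the rhodamine activity-based probe so polarization drops; 0% = enzyme with DMSO and 100% = wells lacking pPAFAH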
Fam108B counter: Fam108B inhibition, counter-screen for RBBP9 inhibitors | recombinant Fam108B, FP-Rh probe fluorescence polarization | inhibition, % at 9.51 µM | hit rate 0.33% among 300,000 | AID 1947;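 active = inhibition above the screen mean inhibition plus 3 SD, computed separately per campaign, cut at about 18% in these data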;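 also: inhibitors lower polarization as less probe binds the enzyme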
PAFAH1B3 confirm: confirmation of human PAFAH1B3 inhibitors. shares compounds with PAFAH1B3 inh. recombinant PAFAH1B3, FP-Rh activity-based probe, fluorescence polarization. inhibition, % at 3.39 µM. hit rate 30% among 390. AID 493032;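 active = average inhibition over triplicate runs above the hit cutoff set in the earlier primary screen, cut at about 25% in these data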;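 also: 0% = enzyme with DMSO and 100% = wells lacking PAFAH1B3 protein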
The depositor's hits bear a star; / = no result shown. An excerpt weighted towards active compounds, which were near 2.8% of everything screened.

SMILES	PAFAH1B3 inh	PAFAH1B2 FP inh	PME-1 inh	PAFAH2 inh	pPAFAH inh	Fam108B counter	PAFAH1B3 confirm
CCN1CCN(C(CNS(=O)(=O)c2ccc(Br)cc2)c2cccnc2)CC1 (centres undefined)	2.9	6.6	2.4	6.0	2.0	1.0	/
COc1cc(NCCCC(C)N)c2ncccc2c1 (centres undefined)	53.1*	18.3	/	24.1	/	/	7.5
COc1ccc(CNC(=O)c2c(C)oc3c2C(=O)c2ccccc2C3=O)cc1	37.0*	8.4	4.0	24.5	-1.8	2.9	18.0
Cc1cc(=O)[nH]c(Nc2cccc(F)c2)n1	9.8	-2.8	-1.4	-1.2	-2.0	0.8	/
Cc1[nH]c2ccccc2c1CCNC(=O)c1ccc2c(c1[N+](=O)[O-])C(=O)c1ccccc1C2=O	44.0*	20.1	30.1*	18.0	16.6	17.9	67.0*
CSCCC(NC(=O)c1ccccc1Cl)C(=O)NNC(=O)c1ccccc1O (centres undefined)	6.9	3.3	-6.7	-2.4	2.0	3.4	/
C[C@@H]1CN([C@@H](C)CO)C(=O)Cc2cc(NS(=O)(=O)c3cn(C)cn3)ccc2O[C@@H]1CN(C)C(=O)Nc1ccccc1	26.2*	3.5	/	-4.2	6.0	/	10.4
CC(C)C1Nc2ccc(C(=O)O)cc2C2C=CCC21 (centres undefined)	29.1*	11.8	-8.2	25.6	22.9	8.3	16.3
Cc1ccc(C(=O)c2ccc([N+](=O)[O-])cc2)cc1	12.5	-2.9	-0.9	-4.2	-3.6	-0.1	/
COc1cc(NCCCCCCN)c2ncccc2c1OC	56.7*	13.7	/	10.5	/	/	20.1
Cc1cccc2c1NC(=O)C2=O	36.3*	13.7	/	16.1	/	/	24.9
O=[N+]([O-])c1ccc(O)c(-c2nn[nH]n2)c1	27.6*	11.3	-3.6	-1.6	1.4	2.6	26.4*
C=CCn1c(N)c(C(=O)NCC2CCCO2)c2nc3ccccc3nc21 (centres undefined)	26.4*	4.6	9.2	-3.3	10.6	-0.3	6.5
CCOC(=O)c1c(S(=O)(=O)NCC(=O)N2CCN(c3ccc(OC)cc3)CC2)c(C)n(C)c1C	1.9	-2.7	4.8	6.2	2.2	1.4	/
CCOC(=O)c1ccc(N=Nc2c(C)c(C#N)c(O)[nH]c2=O)cc1	13.7	0.8	1.3	3.5	1.1	5.0	/
CSCCC(NC(=O)c1ccccc1Cl)C(=O)NCC(c1ccc(F)cc1)N1CCOCC1 (centres undefined)	4.4	-1.0	/	-1.5	/	/	/
O=C1c2ccccc2C(=O)c2c1oc(C(F)(F)F)c2C(=O)c1ccccc1	40.4*	10.6	3.5	14.0	3.8	4.8	26.8*
Cc1ccc(/C=N/NC(=O)c2nnn(-c3nonc3N)c2CSc2ccc(Cl)cc2)o1	8.7	0.4	4.3	2.9	-0.1	-0.6	/
C=CCSc1cc(C)nc2c(-c3ccccc3)c(C)nn12	2.3	1.9	2.1	4.3	2.3	2.9	/
COc1ccc(CCN2CCCn3c2nc2c3c(=O)n(C)c(=O)n2C)cc1OC	3.0	-1.9	/	1.3	/	/	/
COc1ccc2[nH]c(C(=O)N/N=C/c3ccc(O)cc3O)cc2c1	48.2*	22.7	/	16.4	/	/	23.6
O=C(O)c1cccc(NN=C2c3ccccc3-c3ccccc32)c1	42.1*	4.9	/	20.1	/	/	30.8*
Cc1ccc(C(=O)CNc2cc(C)ccc2C)cc1	1.9	0.4	2.6	-8.8	3.9	0.6	/
O=C(O)c1cnn2c(-c3ccc(F)cc3)ccnc12	-0.8	-0.9	-0.1	-8.3	5.0	-2.7	/
COc1cc(CCC(=O)OCC(=O)Nc2ccc(C)cc2Br)cc(OC)c1OC	6.0	-1.0	-1.7	6.8	5.9	-1.0	/
Nc1nc(NCc2ccco2)nn1-c1ccccc1	26.5*	7.2	-0.3	5.4	3.4	1.1	7.5
COc1ccc(NC(=O)C2CC2)cc1S(=O)(=O)N1CCOCC1	3.2	1.4	3.4	1.3	1.0	/	/
C=CCN(C)NC(=S)Nc1ccccc1	41.5*	-2.2	1.3	2.7	-2.4	-2.1	14.0
